Compound activity from PubChem BioAssay.
M1 ag = activates the M1 muscarinic receptor | CHO-M1 cells, Fluo-4 calcium fluorescence, agonist mode; hits give high values | B-score at 10 µM | actives 3% (n = 64,000) | AID 626;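 active = fluorescence rise, raw or as B-score row- and column-corrected plate score, outside the 99.7% band of its plate's samples, either direction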
WNV protease inh = inhibitors of West Nile virus NS2B-NS3 protease. actives 0.18% (n = 65,000). AID 577. WNV NS2B-NS3 protease, fluorogenic substrate Ex360/Em465; hits give low values. P06935. z-score (no concentration beside the values); in the data active = z-score below about -3
M1 antag = M1 muscarinic receptor (rat) antagonism; actives 3.4% (n = 64,000); AID 628; CHO-M1 cells, Fluo-4 calcium, ACh EC80 antagonist mode; hits give low values; P08482; B-score at 10 µM;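 active = calcium fluorescence response, raw or row-and-column corrected B-score, differing from the plate sample mean either way at a set confidence level, mostly lower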
mHtt clearance = compounds clearing mutant huntingtin protein | inhibition, % at 1.5 µM | actives 0.42% (n = 47,000) | HeLa Exon1htt(103Q)mCFP, aggregate imaging; zero = plate's median compound well | AID 853;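 active = inhibition of aggregate fluorescence above about 70%, also judged a hit by eye on the cell image, limit read from the data, passing the limit was not always enough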;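 also: cells exposed to compound for three days before fixation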
D1 mod = allosteric modulators of human D1 dopamine receptor | P21728 | HEK293 D1, CRE-luciferase, dopamine EC30 potentiation; actives deviate in either direction | B-score at 10 µM | actives 5.9% (n = 58,000) | AID 641;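 active = luminescence count or its row- and column-corrected plate score outside the 99.7% band of the plate's sample wells, on either side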
Target sequence (P21728 whole entry, looked up): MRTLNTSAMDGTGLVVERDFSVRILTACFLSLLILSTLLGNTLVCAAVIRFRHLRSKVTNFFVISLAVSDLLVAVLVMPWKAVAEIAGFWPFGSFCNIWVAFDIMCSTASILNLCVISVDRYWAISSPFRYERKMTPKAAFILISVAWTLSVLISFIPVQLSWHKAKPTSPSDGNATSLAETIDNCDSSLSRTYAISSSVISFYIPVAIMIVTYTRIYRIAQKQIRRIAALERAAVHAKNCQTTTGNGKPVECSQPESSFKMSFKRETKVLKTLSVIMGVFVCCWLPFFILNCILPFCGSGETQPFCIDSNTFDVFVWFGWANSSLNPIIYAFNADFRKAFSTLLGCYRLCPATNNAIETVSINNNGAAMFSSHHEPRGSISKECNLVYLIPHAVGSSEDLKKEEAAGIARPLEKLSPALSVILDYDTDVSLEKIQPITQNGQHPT
D1 mod confirm = D1 receptor (human) allosteric modulation, confirmed | luminescence at 10 µM | shares compounds with D1 mod | AID 642 | actives 88% (n = 2,200) | HEK293 D1 CRE-luciferase, dopamine EC30 potentiation; hits give high values;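 active = luminescence in either of two replicates above the same-plate mean plus 3 SD of the low-dose dopamine control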
D1 no dopamine = secondary test of D1 modulators: activity without dopamine | luminescence at 10 µM | shares compounds with D1 mod | HEK293 D1 CRE-luciferase, luminescence, no dopamine; hits give high values | actives 0.8% (n = 1,900); in the data active = luminescence above about 3900
Isoprot counter = counter-screen for D1 modulators: isoproterenol response in HEK293 cells; shares compounds with D1 mod; HEK293 D1 CRE-luciferase, isoproterenol EC30 counter-screen; calls only at 10 µM; actives 63% (n = 2,200);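 active = luminescence in either replicate above plate mean of wells with a partly effective reference agonist dose plus 3 SD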;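 also: isoproterenol raises cAMP through native beta-adrenoceptor Gs so signal bypasses D1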
* marks the source's active call; other numbers are inactive results. A selection: hits, their analogues and other compounds. The true share with any hit is near 8.9%.

`COc1ccc(OCc2nnc(SC3CCOC3=O)n2-c2ccccc2)cc1` (stereo not given) gave M1 ag -0.802, WNV protease inh -0.3, M1 antag -0.0533 and D1 mod 0.153.
`COC(=O)C(O)(CC(=O)Nc1ccccc1OC)C(F)(F)F` (stereo not given) gave mHtt clearance -28.0.
For CCOC(=O)C1=C(C)NC(=O)NC1c1ccc(N(C)C)cc1 (stereo not given) the results were M1 ag 0.52, WNV protease inh -0.2, M1 antag -0.271 and D1 mod 0.23.
`C=CCn1c(=O)c(C(=O)Nc2nnc(C)s2)c(O)c2ccccc21` gave M1 ag -0.853, WNV protease inh -0.45, M1 antag 0.354 and D1 mod 0.0101.
Screening CCCCNc1nc(N(C)c2ccccc2)nc(-n2ccnc2)n1 returned M1 ag 1.06, WNV protease inh -0.38, M1 antag -1.04, mHtt clearance 66.6, D1 mod 4.64*, D1 mod confirm 17552*, D1 no dopamine 1484 and Isoprot counter active.
For COc1ccc(-c2ccc(SCC(=O)Nc3cc(C)on3)nn2)cc1OC the results were M1 ag -0.803, WNV protease inh 0.73, M1 antag 0.595, mHtt clearance 15.2, D1 mod 5.76*, D1 mod confirm 23296*, D1 no dopamine 1724 and Isoprot counter active.
Cc1ccc(-n2c(C)cc(C)c(C#N)c2=O)cc1Cl was read as M1 ag 0.0214, WNV protease inh 1.56, M1 antag 0.91 and D1 mod 0.0277.
`CC(=O)NC(C)C(=O)OCc1ccc(Cl)cc1Cl` (stereo not given) gave M1 ag 0.924, WNV protease inh 0.16, M1 antag -0.0135 and mHtt clearance 4.2.
Screening COc1ccc(NC(=O)c2cccs2)cc1OC returned M1 ag -0.663, WNV protease inh -0.84, M1 antag -0.387, mHtt clearance 24.4, D1 mod 8.05*, D1 mod confirm 13868*, D1 no dopamine 1416 and Isoprot counter active.
For Clc1ccc(SCCn2ccnc2)cc1 the results were M1 ag 0.954, WNV protease inh 0.38, M1 antag -0.821 and D1 mod -0.732.
`COc1ccc(S(=O)(=O)N2Cc3ccccc3CC2C(=O)O)cc1OC` (stereo not given) gave M1 ag -0.448, WNV protease inh 0.48, M1 antag -0.806 and mHtt clearance 9.5.
Screening N#Cc1nc(-c2cccs2)oc1NCc1ccc(Cl)cc1 returned M1 ag -0.00973, WNV protease inh 0.71, M1 antag -0.268, D1 mod 8.31*, D1 mod confirm 9676*, D1 no dopamine 1684 and Isoprot counter active.
Screening O=C(Nc1ccc(S(=O)(=O)N2CCCC2)cc1)C1COc2ccccc2O1 (stereo not given) returned M1 ag -0.256, WNV protease inh -0.3, M1 antag -0.188 and D1 mod 0.452.
`CCNc1nc(C)nc2c1oc1ccccc12` gave M1 ag -0.1, WNV protease inh -0.73, M1 antag 0.495, D1 mod 9.33*, D1 mod confirm 16376* and Isoprot counter active.
Cc1nnc(SCCn2c(N3CCC(C)CC3)nc3c2c(=O)[nH]c(=O)n3C)s1 was read as M1 ag 0.931, WNV protease inh 0.08, M1 antag 0.923, mHtt clearance inconclusive and D1 mod -0.171.
Screening Cc1nc(C)c(C(=O)C2=C(O)C(=O)N(CCN(C)C)C2c2ccccc2)s1 (stereo not given) returned M1 ag -1.39, WNV protease inh -1.44, M1 antag 0.33 and mHtt clearance 46.9.
For NC(=O)c1oc2ccccc2c1NC(=O)C1CCCCC1 the results were M1 ag 1.06, WNV protease inh -1.26, M1 antag 0.0539 and D1 mod 1.72.
Screening Cn1c(=O)c2c(SCC(=O)N3CCCc4ccccc43)nc(CC(C)(C)C)nc2n(C)c1=O returned M1 ag -0.173, WNV protease inh 0.96, M1 antag -0.37, mHtt clearance 8.7 and D1 mod 1.47.
COc1ccc(-c2nnc(SCc3ccccc3F)o2)cc1OC was read as M1 ag 0.168, WNV protease inh -0.59, M1 antag -0.822, D1 mod 11.7*, D1 mod confirm 22288*, D1 no dopamine 1720 and Isoprot counter active.
Screening CC(=O)OCC1OC(c2ccccc2)C(OC(C)=O)C(OC(C)=O)C1OC(C)=O (stereo not given) returned M1 ag -1.13, WNV protease inh -1.23, M1 antag -0.822, mHtt clearance -10.9, D1 mod 3.13*, D1 mod confirm 9036*, D1 no dopamine 1700 and Isoprot counter inactive.
For O=C1NCC(CN(c2ccccc2)c2ccccc2)O1 (stereo not given) the results were M1 ag -0.463, WNV protease inh -0.66, M1 antag 0.0327, mHtt clearance -9.8, D1 mod 2.89*, D1 mod confirm 9384*, D1 no dopamine 1528 and Isoprot counter active.
CCOC(=O)c1cc(C#N)c(N)nc1C was read as M1 ag -0.262, WNV protease inh 0.000225, M1 antag 1.34, mHtt clearance 8.1, D1 mod 4.56*, D1 mod confirm 8556* and Isoprot counter active.
Screening COc1ccc(NC(=O)c2nc[nH]c2C(=O)Nc2ccccc2C)cc1 returned M1 ag 0.38, WNV protease inh 0.6, M1 antag 0.403, D1 mod 7.54*, D1 mod confirm 14740*, D1 no dopamine 1512 and Isoprot counter active.
`Nc1nc(SCC(=O)C23CC4CC(CC(C4)C2)C3)n[nH]1` gave M1 ag 2.08, WNV protease inh -0.74, M1 antag -0.517, D1 mod 5.33*, D1 mod confirm 8548* and Isoprot counter inactive.
N#Cc1c(-c2ccco2)cc(-c2ccc(F)cc2)nc1N was read as M1 ag -0.134, WNV protease inh -0.74, M1 antag 0.476, mHtt clearance -17.5, D1 mod 9.94*, D1 mod confirm 16300*, D1 no dopamine 2000 and Isoprot counter active.
For O=C(COc1cccc2ccccc12)N1c2ccccc2CCc2ccccc21 the results were mHtt clearance -11.4.
CCn1c(SCC(=O)OCc2ccccc2)nc2c1c(=O)n(C)c(=O)n2C was read as M1 ag -0.154, WNV protease inh 0.68, M1 antag -0.597, mHtt clearance 27.6, D1 mod 3.95*, D1 mod confirm 5976, D1 no dopamine 1308 and Isoprot counter inactive.
